Reference: PubChem BioAssay AID1159580 (chemical genetic matrix, 2015)
Where “and” joins values, the source holds several entries; their conditions need not be identical. Equal entries are not always repeated. Screen size: about 5,500 compounds; about 2,000 (36%) were called active. Roughly 18% stayed inconclusive and do not appear here. Rule as the data show it: active = normalized growth mostly below about 0.91 (no sharp cut-off); inconclusive = no clear call, values can overlap the other calls; inactive = mostly above about 0.92. Some of the results follow.

Assay: chemical genetic growth profiling, strain panel (AID 1159580);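 also: tested at 20 µM; growth read once vehicle control cultures reached saturation at 30 °C; 1 = growth at the plate median or of vehicle wells; lower values mean less growth of the strain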
Settings: S. cerevisiae deletion strains, growth OD

Measured: normalized growth

S=P(N1CC1)(N1CC1)N1CC1
inactive: locus YAL013W, strain DEP1, active compounds read low 1.01 | locus YAL021C, strain ccr4, active compounds read low 1 | locus YAL026C, strain drs2, active compounds read low 1.01 | locus YAL030W, strain snc1, active compounds read low 0.996 | locus YBL061C, strain skt5, active compounds read low 1.01 | locus YBR009C, strain hhf1, active compounds read low 1.01 | locus YBR021W, strain FUR4, active compounds read low 0.946 | locus YBR023C, strain chs3, active compounds read low 1.02 | locus YBR171W, strain sec66, active compounds read low 1.01 | locus YBR229C, strain ROT2, active compounds read low 1.01 | locus YBR231C, strain swc5, active compounds read low 1.01 | locus YBR279W, strain paf1, active compounds read low 0.999 | locus YCL011C, strain gbp2, active compounds read low 1.01 | locus YCL016C, strain dcc1, active compounds read low 0.999 | locus YCL029C, strain bik1, active compounds read low 1.01 | locus YCL061C, strain MRC1, active compounds read low 1 | locus YCL069W, strain vba3, active compounds read low 1.01 | locus YCR088W, strain abp1, active compounds read low 1.02 | locus YDL005C, strain med2, active compounds read low 1.01 | locus YDL035C, strain GPR1, active compounds read low 1.02 | locus YDL040C, strain nat1, active compounds read low 1.01 | locus YDL074C, strain BRE1, active compounds read low 1.01 | locus YDL101C, strain DUN1, active compounds read low 1.01 | locus YDL134C, strain PPH21, active compounds read low 1 | locus YDL192W, strain arf1, active compounds read low 0.995 | locus YDR001C, strain nth1, active compounds read low 1.01 | locus YDR069C, strain doa4, active compounds read low 0.997 | locus YDR101C, strain arx1, active compounds read low 0.997 | locus YDR137W, strain rgp1, active compounds read low 1.02 | locus YDR150W, strain NUM1, active compounds read low 1 | locus YDR159W, strain sac3, active compounds read low 1 | locus YDR162C, strain NBP2, active compounds read low 1.01 | locus YDR195W, strain ref2 0.971 | locus YDR297W, strain sur2, active compounds read low 1 | locus YDR318W, strain mcm21, active compounds read low 1.01 | locus YDR334W, strain swr1, active compounds read low 1.01 | locus YDR335W, strain msn5, active compounds read low 1 | locus YDR388W, active compounds read low 1.01 | locus YDR392W, strain spt3, active compounds read low 1.03 | locus YDR502C, strain sam2, active compounds read low 0.996 | locus YEL003W, strain gim4, active compounds read low 1 | locus YEL037C, strain rad23, active compounds read low 1 | locus YEL061C, strain CIN8 (second series), active compounds read low 1 | locus YEL061C, strain CIN8, active compounds read low 1.01 | locus YER015W, strain faa2, active compounds read low 1 | locus YER016W, strain bim1, active compounds read low 1 | locus YER110C, active compounds read low 1.01 | locus YER111C, strain swi4, active compounds read low 0.99 | locus YER155C, strain BEM2 (second series), active compounds read low 1.03 | locus YER155C, strain BEM2, active compounds read low 1 | locus YER167W, strain BCK2, active compounds read low 1.01 | locus YFR010W, strain ubp6, active compounds read low 1.01 | locus YGL078C, strain dbp3, active compounds read low 0.999 | locus YGL086W, strain mad1, active compounds read low 1 | locus YGL167C, strain pmr1, active compounds read low 1.01 | locus YGL173C, strain kem1, active compounds read low 1.02 | locus YGL227W, strain vid30, active compounds read low 1.01 | locus YGL240W, strain doc1, active compounds read low 1.01 | locus YGL248W, strain PDE1, active compounds read low 1.01 | locus YGL253W, strain hxk2, active compounds read low 1.02 | locus YGR078C, strain PAC10, active compounds read low 1.01 | locus YGR135W, strain pre9, active compounds read low 0.996 | locus YGR229C, strain SMI1, active compounds read low 0.971 | locus YGR252W, strain gcn5, active compounds read low 0.985 | locus YHR013C, strain ard1, active compounds read low 0.997 | locus YHR027C, strain rpn1, active compounds read low 0.997 | locus YHR030C, strain SLT2, active compounds read low 1.01 and 0.994 | locus YHR079C, strain IRE1 (second series), active compounds read low 1 | locus YHR079C, strain IRE1, active compounds read low 0.985 | locus YHR094C, strain hxt1, active compounds read low 1 | locus YHR129C, strain ARP1, active compounds read low 1.03 | locus YHR142W, strain chs7, active compounds read low 1 | locus YHR200W, strain rpn10, active compounds read low 0.997 | locus YIL066C, strain RNR3, active compounds read low 1.02 | locus YIL073C, strain SPO22, active compounds read low 0.993 | locus YIL125W, strain kgd1, active compounds read low 1.01 | locus YIR030C, strain dcg1, active compounds read low 1.02 | locus YJL092W, strain hpr5, active compounds read low 1 | locus YJL095W, strain BCK1 (second series), active compounds read low 1.01 | locus YJL095W, strain BCK1, active compounds read low 1.02 and 1.01 | locus YJL115W, strain asf1, active compounds read low 1.01 | locus YJL129C, strain trk1, active compounds read low 1.02 | locus YJL134W, strain LCB3, active compounds read low 1.01 | locus YJL154C, strain vps35, active compounds read low 1.01 | locus YJL164C, strain tpk1, active compounds read low 1.01 | locus YJL166W, strain qcr8, active compounds read low 1.01 | locus YJL168C, strain set2, active compounds read low 0.999 | locus YJL187C, strain SWE1 (second series), active compounds read low 1.01 | locus YJR043C, strain POL32, active compounds read low 1 | locus YJR066W, strain TOR1, active compounds read low 0.976 | locus YJR075W, strain HOC1, active compounds read low 1.01
